Test results from PubChem BioAssay AID652283 (National Center for Advancing Translational Sciences (NCATS), 2013).
“And” between values parts separate entries of the source, which are not always exact repeats. Equal entries are not always repeated. Inconclusive results are not listed. The source holds several records for some structures; these can differ, active in one and inactive in another. The source made the active and inactive calls. Calls follow the shape of the dose curve; as a rule, active = well fitted inhibition curve with a large enough effect; inconclusive = small, poorly fitted or top-dose-only effect; inactive = no such curve, though single readings can be large or run the other way.

Assay: qHTS Assay for Lipid Storage Modulators: COS7 Assay against Probe and Analogs
Details: COS7 lipid droplet area, BODIPY imaging, 18 h; cells loaded with 400 µM oleic acid
Source text: Storing lipids as a reservoir for energy or the anabolism of elementary metabolites is a common feature of probably all cells and is conserved from bacteria to humans. The universal cellular lipid storage organelle is the so-called lipid storage droplet (LD). Although ubiquitous, LDs share a simple structure composed of a hydrophobic core that harbors the storage lipids, which is shielded by a droplet-specific phospholipid monolayer to which proteins are attached. The current model of LD biogenesis involves an incorporation of the lipid core into the membrane leaflets of the endoplasmic reticulum (ER) followed by a subsequent budding-like maturation of a LD, which ultimately pinches off. Once released, LD volume can increase by localized lipogenesis or fusion of existing droplets. Storage lipids are re-mobilized enzymatically by lipase activity. Lipase regulation in the adipocyte is heavily studied and involves multiple components including catecholamine signaling, the LD-associated proteins Perilipin and comparative gene identification-58 (CGI-58) and at least two lipases named hormone sensitive lipase (HSL) and adipocyte triglyceride lipase (ATGL). LD regulation outside of the adipocyte is poorly understood and only few components are known. However, there is an urgent need to learn more about ectopic fat depots as mislocalized storage of lipids, for example in the liver or muscle, is an eminent health problem associated with insulin resistance or the metabolic syndrome. We developed a laser-scanning cytometer assay to enable 1,536-well screening and combined the results of the small molecules screen with an RNAi database based on lipid storage. In this assay we tested analogs of the probe against a mammalian cell line (COS7), to see if these small molecules could disrupt lipid storage. NIH Molecular Libraries Probe Production Centers Network [MLPCN] NIH Chemical Genomics Center [NCGC] MLPCN Grant: MH085686 Assay Submitter (PI): Mathias Beller, Max-Planck-Institut fur Biophysikalische Chemie
COS7 cells were obtained from ATCC (CRL-1651), 5500 cells/well were dispensed into Corning 96 well imaging plate (catalog # 3340), and cultured in 100 uL of 1:1 DMEM medium (PAA) contain 10% fetal bovine serum (FBS) for 24 hours at 37 degrees C, 95% humidity, and 5% CO2. The medium was exchanged for compound treatment. Compound treatment occurred in 150 microL serum reduced medium (5% FBS) and 0.2% DMSO in presence of 400 microM oleic acid for 17-18 h. Cells were then fixed (3.7 % formaldehyde in PBS, 5 min), permeabilized (0.1% Triton X100, 5 min) and washed three times with PBS. Lipid droplets (1:2000 BODIPY 493/503) and nuclei (1:1000 Hoechst 33342) were stained for 1h. Imaging was performed in a Zeiss Axiovert automatic microscope. Number of lipid droplet accumulated in […] cells were analyzed using visual examination of the microscopic images and additional quantification by image segmentation using Cell Profiler.

Max response, inactive:
CN(C)Cc1ccc(-c2nc3cccc4c3n2CCNC4=O)cc1 3.13%, CC(C)(C)OC(=O)NC1CCCc2c1cnn2-c1ccc(F)cc1F (stereo not given) 3.11%, CCOc1ccc(CCNC(=O)Cc2ccccc2)cc1OCC -10.6%, O=C(NC1CCCc2c1cnn2CCO)c1ccccn1 (stereo not given) 14.9%, O=C(NCCc1ccc(O)c(O)c1)c1cc2sccc2n1Cc1ccccc1 20.9%, CCOc1ccc(CCNC(C)=O)cc1OCC -6.62%, O=C(NCCc1ccc2c(c1)OCO2)c1cc2sccc2[nH]1 5.04%, O=C(NC1CCCc2c1cnn2-c1ccc(F)cc1F)c1cccc(=O)[nH]1 (stereo not given) 14.9%, O=C(NCCc1ccc2c(c1)OCO2)c1cc2sccc2n1Cc1ccccc1 19.6%, CCOc1ccc(CCNC(=O)C2(c3ccccc3)CC2)cc1OCC 2.24%, O=C(NC1CCCc2c1cnn2-c1ccc(F)cc1F)c1ccc(C2(C(F)(F)F)N=N2)cc1 (stereo not given) 3.15%, CCOc1ccc(CCNC(=O)c2ccccn2)cc1OCC 1.41%, CCOc1cc(F)c(CCNC(=O)c2cc3sccc3n2Cc2ccccc2)cc1OCC -106%, COc1cc(C)c(Sc2cnc(NC(=O)c3ccc(CNC(C)C(C)(C)C)cc3)s2)cc1C(=O)N1CCN(C(C)=O)CC1 (stereo not given) -8.98%, Cc1cc(SCc2sc(-c3ccc(C(F)(F)F)cc3)nc2C)ccc1OCC(=O)O 14.2%, CCOC(=O)C1CCN(C(=O)C(C)(C)NC(=O)Nc2ccc(N)cc2)CC1 -5.67%, CCOC(=O)C1CCN(C(=O)C2(NC(=O)Nc3ccccc3Cl)CCCCC2)CC1 -103%, O=C(NC1CCCc2c1cnn2-c1ccc(F)cc1F)c1ccc(C(=O)c2ccccc2)cc1 (stereo not given) 18.1%, O=C(NC1CCCc2c1cnn2-c1ccc(F)cc1F)c1ccccn1 (stereo not given) 16%, O=C(NC1CCCc2c1cnn2-c1ccc(F)cc1F)C1CCCCC1 (stereo not given) 3.71%, CCOc1ccc(CCNC(=O)c2cc3sccc3[nH]2)cc1OCC -4.32%, O=C(N[C@H]1CCCc2c1cnn2-c1ccc(F)cc1F)c1ccccn1 6.84%, CC(C)(C)OC(=O)NCCOCCOCCOCCn1ncc2c1CCCC2NC(=O)c1ccccn1 (stereo not given) 0.489%, CCn1c(C(=O)NCCc2ccc(OC)cc2)cc2sccc21 14.9%, CCOc1ccc(CCNC(=O)c2ccc(N3N=C(C)CC3=O)cc2)cc1OCC 0.211%

Potency, active:
CCOc1cc2c(cc1OCC)CN(C(=O)c1cc3sccc3n1Cc1ccccc1)CC2 3.32 µM, CCOc1ccc(CCNC(=O)c2cc3sccc3n2Cc2ccccc2)c(F)c1OCC 16.6 µM, CCOc1ccc(CCNC(=O)c2cc3ccccc3o2)cc1OCC 29.6 µM, CCOc1ccc(CCNC(=O)c2cc3ccccc3n2C)cc1OCC 16.6 µM, CC1=C(C(=O)NC2CCCc3c2cnn3-c2ccc(F)cc2F)OCCO1 (stereo not given) 13.2 µM, CCOc1ccc(CCNC(=O)c2cc3ccccc3n2Cc2ccc(Cl)c(F)c2)cc1OCC 0.332 µM, O=C(NC1CCCc2c1cnn2-c1ccc(F)cc1F)c1ccccc1 (stereo not given) 14.8 µM, CCOc1ccc(CCNC(=O)c2cc3sccc3n2C)cc1OCC 8.33 µM, CCOc1ccc(CCNC(=O)c2ccc(C3(C(F)(F)F)N=N3)cc2)cc1OCC 7.43 µM, CC(C)(C)OC(=O)NCCOCCOCCOc1ccc(-n2ncc3c2CCCC3NC(=O)c2ccccn2)cc1 (stereo not given) 18.7 µM, CCOC(=O)C1CCN(C(=O)C(C)(C)NC(=O)Nc2ccc(-c3ccccc3)cc2)CC1 10.5 µM, CCOC(=O)C1CCN(C(=O)C2(NC(=O)Nc3ccc(F)cc3F)CCCCC2)CC1 16.6 µM, O=C(NC1CCCc2c1cnn2-c1ccc(F)cc1F)c1ccccn1 (stereo not given) 16.6 µM and 14.8 µM, CCOc1ccc(CCNC(=O)C2COc3ccccc3O2)cc1OCC (stereo not given) 18.7 µM, CCOC(=O)C1CCN(C(=O)C(C)(C)NC(=O)Nc2ccc(Cl)cc2Cl)CC1 6.62 µM
